Here are results for 13 molecules from PubChem BioAssay (EPA / NIEHS).

Several values for one entry are separate records, joined by “and”; a condition that tells them apart may be missing. Equal values may be shown once. Activity calls are given as the source filed them. Rule for the calls: active = hit-call score of the fitted dose curve at least 0.9, where 1 is the maximum; inactive = score below 0.9.

Usually AC50 stands for the midpoint of the concentration-response curve, whichever way the signal moves.

Read-out in the test: Collagen IV, COL4A1 (gene 1282)
The experiment in a line: BSK_MyoF_CollagenIV: BioMAP Diversity Plus: MyoF Assay for Collagen IV Biomarker Activity (AID 2284247). Particulars: primary human lung fibroblasts. As to the method: BSK_MyoF is a cell-based, multiplexed-readout assay that uses lung fibroblasts, […], with measurements taken at 24 hours after chemical dosing in a microplate: 96-well plate.BSK_MyoF_CollagenIV is an assay component measured in the BSK_MyoF assay. It measures Collagen IV antibody related to regulation of gene expression using ELISA technology.Data from the assay component BSK_MyoF_CollagenIV was analyzed at the endpoint, BSK_MyoF_CollagenIV, in the positive analysis fitting direction relative to DMSO as the negative control and baseline of activity. Using a type of binding reporter, gain or loss-of-signal activity can be used to understand protein changes. To generalize the intended target to other relatable targets, this assay endpoint is annotated to the 'cell adhesion molecules' intended target family, where the subfamily is 'collagen'.
The levels of cell surface (or secreted, indicated by the prefix "s") biomarker endpoints were measured by ELISA. Overt cytotoxicity to cells in confluent adherent cultures (all systems other than the BT system) was assessed by measuring total protein levels using sulforhodamine B (SRB) staining in parallel cultures at the time of biomarker measurements, indicated as SRB endpoints. For proliferation assays for adherent cell types, individual cell types are cultured at sub-confluence and relative cell numbers quantified by SRB staining at time points optimized for each system (48 h: 3C and CASM3C systems; 72 h: BT and HDF3CGF systems; 96 h: SAg system). SRB was performed by staining cells with 0.1% SRB after fixation with 10% TCA and reading wells at 560 nm.Viability and proliferation of PBMC (T cells) was quantified by Alamar Blue reduction for the SAg and BT systems. For PBMC viability (referred to as PBMC Cytotoxicity within the assay endpoint names), cells were plated (75,000/well in a 96-well plate) and then chemical samples added for 1 h before addition of activators, SEB and TSST-1 (20 ng/mL final concentration each). Cells were incubated for 90 h. Then, Alamar Blue (20 uL/well) (Invitrogen, Cat DAL1100) was added for 6 h, and the plates were read with a fluorescence microplate reader at 546/580 nm (excitation/emission). For PBMC proliferation, cells were plated and activated as above but incubated for only 16 h prior to addition of Alamar Blue. Plates were read after 6 h.
Consider `O=S(=O)(O)CCC(F)(F)C(F)(F)C(F)(F)C(F)(F)C(F)(F)C(F)(F)F`, for which the result was inactive.

Regarding `FC(F)(F)C(F)(F)C(F)(F)C(F)(F)C(F)(F)C(F)(F)I`, the AC50 is 51.3 µM (active) and 47.7 µM (active). Take `OCc1c[nH]c2ccccc12`: the outcome was inactive. Same read-out and setting: for `FC(F)C(F)(F)COCC1CO1` (stereo not drawn) the value was “inactive”; for `OC(O)(C(F)C(O)(O)C(F)(F)F)C(F)(F)F`, “inactive”; for `O=C(Cl)C(F)(F)C(F)(F)C(F)(F)C(=O)Cl`, “inactive”. On the same count and under the same terms, the same measure for `S=P(N1CC1)(N1CC1)N1CC1`: “inactive”; for `OCCC(F)(F)C(F)(F)C(F)(F)C(F)(F)F`: “inactive”. The same measure, in the same setting: for `FC(F)=C(F)C(F)(F)C(F)(F)C(F)(F)C(F)(F)C(F)(F)C(F)(F)F` the value was “inactive”. For the molecule `C[Si](C)(C)C(F)(F)C(F)(F)C(F)(F)F`, the result was inactive. In the case of `NCC(F)(F)C(F)(F)C(F)(F)C(F)(F)F`, the result was inactive. The same measure, in the same setting: for `Cc1cccc(O)c1C` the value was “inactive”; for `FC(F)(F)COC(OCC(F)(F)F)OCC(F)(F)F`, “inactive”.
